This is a sample that favours compounds with a hit; in the whole collection about 22% have one here.
E-sel TNF inh: blocks E-selectin expression induced by TNF alpha; actives 0.71% (n = 120,000); inhibition, % at 2 µM; HUVEC TNFa-induced E-selectin immunofluorescence, high content;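 active means inhibition above the batch mean plus 3 SD, and confirmed as a hit on visual image review, cut at about 43% in these data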;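 further: 0% = TNF-stimulated DMSO wells and 100% = unstimulated control wells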
cytoskel mod: modifiers of cytoskeleton assembly; HUVEC TNFa F-actin phalloidin imaging, high content; inhibition, % at 2 µM; actives 0.18% (n = 91,000); AID 836;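 active means inhibition above the batch mean plus 3 SD and confirmed as a hit by visual image inspection, cut at about 30% in these data, passing the limit was not always enough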
CYP2C9 act: CYP2C9 (human) activation | actives 1.4% (n = 96,000) | AID 1024 | activation factor at 5 µM | recombinant CYP2C9, luciferin-H conversion, luminescence; hits give high values; factor 1 = untreated enzyme, 0 = blocked;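 active means activation factor of 2 or more for CYP2C9 at a 5 µM dose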;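 further: 0 = sulfaphenazole-blocked wells and 1 = vehicle-only wells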
CYP2C19 activ: increases human CYP2C19 enzyme activity; 96,000 tested, under 10 active; P33261; AID 1025; recombinant CYP2C19, luciferin-H EGE luminescence; hits give high values; 0 = fully inhibited enzyme, 1 = untreated enzyme; activation factor at 5 µM;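 active means activation factor of at least 2 at 5 µM in the primary screen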;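 further: 0 = wells with 2.5 mM tranylcypromine and 1 = vehicle-only wells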
Target sequence (P33261 whole entry, looked up): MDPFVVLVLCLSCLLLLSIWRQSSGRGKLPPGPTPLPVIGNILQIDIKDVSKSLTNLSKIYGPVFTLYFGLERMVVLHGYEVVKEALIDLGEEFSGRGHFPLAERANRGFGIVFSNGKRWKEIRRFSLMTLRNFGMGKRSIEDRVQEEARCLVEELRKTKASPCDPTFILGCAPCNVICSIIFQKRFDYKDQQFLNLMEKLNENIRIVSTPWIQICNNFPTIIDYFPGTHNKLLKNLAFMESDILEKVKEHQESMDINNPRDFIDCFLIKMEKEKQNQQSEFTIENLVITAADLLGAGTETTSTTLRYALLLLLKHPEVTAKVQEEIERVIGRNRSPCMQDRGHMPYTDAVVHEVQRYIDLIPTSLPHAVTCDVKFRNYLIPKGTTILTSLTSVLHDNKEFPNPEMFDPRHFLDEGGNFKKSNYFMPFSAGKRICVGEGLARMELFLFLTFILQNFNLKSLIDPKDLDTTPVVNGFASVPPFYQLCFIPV
CYP2C9 inhib: human CYP2C9 inhibition; P11712; CYP2C9 Supersomes, luciferin-H conversion, luminescence; inhibition, % at 5 µM; actives 20% (n = 96,000);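 active means blocking of liver enzyme CYP2C9 beyond about 50% at 5 µM, limit read from the data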
CYP2C19 inhib: blocks human cytochrome P450 2C19; actives 21% (n = 96,000); CYP2C19 Supersomes, luciferin-H EGE luminescence, 30 min; inhibition, % at 5 µM;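 active means CYP2C19 inhibition above a set limit at 5 µM in the primary screen, cut at about 50% in these data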;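 further: plate controls were negative control wells for no effect and 2.5 mM tranylcypromine positive control for full effect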
Numbers without * were called inactive; / = no result shown.

SMILES	E-sel TNF inh	cytoskel mod	CYP2C9 act	CYP2C19 activ	CYP2C9 inhib	CYP2C19 inhib
Cc1[nH]c2ccccc2c1CCNC(=O)c1ccc2c(c1[N+](=O)[O-])C(=O)c1ccccc1C2=O	/	-3	0.5	0.3	47	68*
COc1ccc(-n2c(-c3ccc(F)cc3)cnc2SCC(=O)NCc2ccco2)cc1	1	4	0.1	0.1	94*	92*
C/C(CC(=O)Nc1ccccc1C)=N\NC(=O)Cc1csc(N)n1	/	16	1	1	0	2
O=C(NCC(=O)N1CCCC1)c1cccs1	3	23	1.1	1.1	-8	-9
Cc1ccc(N(CC(=O)Nc2cc(Cl)ccc2Oc2ccccc2)S(C)(=O)=O)c(C)c1	-6	0	0.5	0.4	46	61*
CC(C)n1c(SCc2ccc(Cl)cc2)nc2c1c(=O)[nH]c(=O)n2C	-12	42	0.5	0.5	50	50*
O=C(c1ccncc1)N1C2C=CC(C2)C1(C(F)(F)F)C(F)(F)F (stereo not drawn)	/	0	0.4	0.8	61*	23
Cc1ccc(N(CC(N)=O)C2SC(=O)N(Cc3ccccc3)C2=O)cc1 (stereo not drawn)	/	3	1	0.6	0	42
O=[N+]([O-])c1ccc(N2CCCCC2)c(Cl)c1N1CCCCC1	17	-18	0.5	0.6	50*	41
CCOc1ccc(-c2nc(C#N)c(NCc3ccc4c(c3)OCO4)o2)cc1	/	-15	0.7	1.1	28	-12
O=S(=O)(Nc1ccc2c(c1)OCCO2)c1ccc2oc3ccccc3c2c1	-6	-9	0	0	98*	100*
O=C(CSc1ncc(-c2ccc(F)cc2)[nH]1)Nc1cccc(O)c1	-7	26	0.9	0.5	10	51*
O=C(c1ccc(Br)o1)N1CCN(c2ccccc2F)CC1	-44	10	0.6	0.1	44	92*
O=S(=O)(NCc1cccs1)NCc1ccccc1F	8	/	/	/	/	/
Cc1cc2nc(CCN3CCOCC3)n(S(=O)(=O)c3ccc(C(C)(C)C)cc3)c2cc1C	-10	8	/	/	/	/
COc1cccc(NS(=O)(=O)c2c(C)n(C)c(=O)n(C)c2=O)c1	19	-20	1	0.8	0	15
CCOc1cc(C)nc(N2CCCC(C(=O)NCc3ccccc3F)C2)n1 (stereo not drawn)	19	0	1.2	0.4	-20	58*
CCN(CC)CCNC(=O)c1cn(C)c2ccc(S(=O)(=O)N(C)C3CCCCC3)cc2c1=O	/	/	1	1	-3	-2
CC(C)CCn1cnc2c(cnn2-c2ccc(Cl)cc2)c1=O	/	-2	0.3	0.7	71*	32
O=c1c2ccccc2nc2n1C(CSCc1ccc(Cl)cc1)CS2 (stereo not drawn)	/	18	0.7	0.2	29	75*
O=C(Nc1cccc(NC(=O)c2ccc(-c3cccc(Br)c3)o2)c1)c1ccco1	-14	3	0.4	0.5	60*	54*
Cc1ccc(N=C2N=C(N)c3ccccc32)c(C)c1	-19	-3	0.4	1	58*	5
COC(=O)c1[nH]c2ccccc2c1NC(=O)CN1CCN(C/C=C/c2ccccc2)CC1	-17	15	0.1	0.3	86*	74*
O=[N+]([O-])c1ccc(N2CCOCC2)cc1SCc1ccco1	-6	/	/	/	/	/
OC1(c2ccccc2)C/C(=N\n2cnnc2)C=C1c1ccccc1 (stereo not drawn)	0	-2	0	0	95*	99*
SMILES	E-sel TNF inh	cytoskel mod	CYP2C9 act	CYP2C19 activ	CYP2C9 inhib	CYP2C19 inhib
CCNC(=O)CSc1ncnc2sccc12	-12	-9	0.9	0.9	6	14
COc1ccc(OC)c(N2C(=O)C(Cl)=C(N3CCCCC3)C2=O)c1	/	18	0.2	0.3	78*	66*
Cc1cccc2c1-c1sc(C(=O)Nc3cccc([N+](=O)[O-])c3C)cc1CO2	-25	/	/	/	/	/
CC(=O)NC1CC2CCC(C1)N2Cc1ccc(C)cc1 (stereo not drawn)	/	-1	1	0.5	-1	54*
S=c1[nH]ncn1/N=C/c1cccc(Oc2ccccc2)c1	1	1	0.5	0.4	50	61*
CCOC(=O)c1cc2n(c1/N=C/N(C)C)-c1ccccc1C2=O	-43	/	0.4	0.8	62*	22
COc1ccc(NC(=O)c2cccc(OC(F)F)c2)cc1Cl	-9	-8	1.1	0.3	-13	69*
Cc1ccc(OCC(=O)NC2CCCC2)c(C)c1	-4	-31	0.9	0.5	6	47
CCOC(=O)C1CCN(C(=O)CS(=O)Cc2nc(-c3ccc(C)cc3)oc2C)CC1 (stereo not drawn)	16	-8	0.3	0.6	67*	40
CCOC(=O)c1cnn(-c2ccccc2)c1NC(=O)c1cccs1	12	0	0.6	0.7	37	33
N#Cc1nc(Cc2ccccc2)oc1NCc1cccnc1	-16	-6	/	/	/	/
COc1ccc(/C=N/N(C(C)=O)c2nc(-c3ccc(C)cc3)cs2)cc1	-15	1	0.4	0.3	57*	73*
FCCCOc1ccc(/C=N/OCc2ccc(Cl)cc2)cc1	14	5	0.9	0.9	10	7
COc1ccc(CN(CC(=O)NC2CCCC2)C(=O)c2onc(C(N)=O)c2N)cc1	-21	/	1	1	4	5
C=CCn1c(SCC(=O)/C(C#N)=C(\C)N)nnc1C1CCCCC1	/	7	1	0.2	-3	78*
CCOC(=O)c1c(C)[nH]c(C(=O)C(C)OC(=O)c2cccc(OCc3c(C)noc3C)c2)c1C (stereo not drawn)	/	18	0.1	0.2	90*	79*
CC(C)COCC1CC2(CC(C)(c3csc(N)n3)OC2=O)C(=O)O1 (stereo not drawn)	/	6	1.2	1	-22	3
CC(=O)N1CCc2cc(S(=O)(=O)N3CCc4ccccc4C3)ccc21	1	-25	1.2	1.1	-18	-7
Nc1ccccc1C(=O)NCc1ccccc1	4	/	1	1	0	-1
Nn1c(SCC(=O)Nc2ccc3c(c2)OCO3)nnc1-c1ccccc1	22	-4	0.5	0.7	51*	28
CCOc1cc(CNc2ccc3c(c2)CCC3)ccc1OC	1	7	0.8	0.4	23	56*
Cc1cc(NC(=O)COC(=O)C2CCN(S(=O)(=O)c3ccc(Cl)cc3)CC2)no1	/	-8	0.4	0.8	62*	16
CCCNC(=O)COC(=O)c1cc(-c2ccc(OC)cc2)nc2ccccc12	-53	/	/	/	/	/
O=C(COc1ccc(Cl)cc1Cl)Nc1ccccn1	33	4	0.2	0.3	78*	70*
Cn1c(O)c(C=Nc2ccc(Cc3ccncc3)cc2)c(=O)n(C)c1=O	/	/	0.3	0.1	73*	88*
CSCCC(CO)NC(=O)OCc1ccccc1 (stereo not drawn)	-8	-3	1	0.6	1	44
COc1ccc(Cl)cc1C(=O)O/N=C(\N)c1ccc(Cl)cc1	2	/	/	/	/	/
Cc1cccc(C)c1NC(=O)C1=C(O)c2ccccc2N(C)S1(=O)=O	/	/	0.9	1.1	8	-11
CCCCNS(=O)(=O)c1ccc2nc(SCC(=O)c3ccc(C#N)cc3)[nH]c2c1	-11	/	0.1	0.3	88*	74*
NC(=O)C[C@@H]1N[C@]2(C(=O)Nc3ccccc32)[C@@H]2C(=O)N(c3cc(C(F)(F)F)ccc3Cl)C(=O)[C@H]12	-12	-26	0.7	0.8	25	24
